Over roughly 25,000 sequences, “ln(normalized median fluorescence intensity)” has its median near 6.7; the highest 2% begin near 10. This excerpt belongs to a sample that is enriched for the highest values.
Each sequence was assayed on PfHDP1 homeodomain (GST-tagged) (assay: gcPBM binding intensity (ln(normalized median fluorescence intensity)); higher = stronger DNA binding).
In short: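 GST-tagged P. falciparum DNA-binding domains produced in E. coli were incubated for 1 h on an Agilent 4 × 180k array of primer-extended double-stranded 36-bp intergenic genomic probes with negative controls. Binding intensity is the highest Masliner-normalised natural-log median intensity across replicate spots of either probe orientation, with bound protein detected by Alexa488 anti-GST antibody at 488 nm.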

Sequence	gcPBM binding intensity (ln)
TGTTAAAATTATTTGGTGCACTTGTTTTACCTTATT	9.92
TACTTAATTATAAGGACATGCACAAAAGGAATTATT [TGCATGCA_site468]	8.01
CCATGTCAAACATTTGCACACAAAAAAATAAAAATT [CACACA_site4546]	9.71
ACAAAAAAAATAAGCACACATATATATATATATATA [CACACA_site816]	9.27
TTTTGGCTGATCAGATTTAACAAAAAAAAAAAAAAA [CACACA_negctrl_site671]	6.06
AACAAATGTTAAATGTTTAAGGAGAAAATAAAGACA [CACACA_negctrl_site1163]	6.75
TATTCTTACACGTTTGCACACTAAAATATATATATA [CACACA_site435]	9.97
CTATTTTATATGTGCACACATATACTCAGACAAATA [CACACA_site4761]	10.6
ATTTTAAAAAGGATAGTGCAAATGTTAAAATAGGAC	9.91
AAACAAGTAATTGTTATTATTATTATATTATTATTA [CACACA_negctrl_site402]	6.12
TACAAAATAAAAATAATTCTTTCAAAAAATAATAAA [XGTACX_negctrl_site368]	5.86
GTATATATATATATATGCAAATGTATAAATCTACAT [CACACA_negctrl_site546]	7.32
CAACTAACATATATTCAACACACATATACCTTCAAC [CACACA_site8988]	6.43
TTTTTTTTCTATGTGGTGCACATTATTTTTTTTTTT	9.27
AAATTATTAAGTGATATAATATTCTATAGATGGGGA [CACACA_negctrl_site168]	6.76
AAATAAATCTTATGCACACAAATAATTAATGAAACA [CACACA_site5011]	10.6
TATATATATATATGTATGCACTTTAATTTTATAAGG	9.31
AATTTATTTTTAAAAAGTACATACTTAAGAAAACGA [XGTACX_site3660]	6.85
AAAAAAAAGTTAAGCACACACATGAATAAATAATAC [CACACA_site840]	6.94
GAAAAGCAGATAAATGTGCACATATATGTTTGTATA	10.8
TTTATATTAATTGATGTGCACTGAAATATTTGTCCA [GTGCAC_site9655]	9.08
TATAAATAAAAATATACACACTGTATTATTGTAATA [CACACA_site7721]	6.24
CTTTATATATATTGCGTGCACATTTTTTTTTTTTTT	9.4

Sequence	gcPBM binding intensity (ln)
TATGTGTATTTATTTGCATGTTGGTTGTATTTTTTC [TGCATGCA_site479]	6.94
TAATTCACATTTTATACACACATTCGAACCTTTTTT [CACACA_site3341]	6.88
ACCCATTGCTCACGTGCACACATAGAAAAATAATTC [CACACA_site4389]	10.7
TCATTGAAAATTGTTGCACACATAATAATTAAATAT [CACACA_site8554]	9.46
GTATGTATATATATATGTACATACTGTTTATCGTTA [XGTACX_site6168]	6.4
TTTTCATATTATAGTGCACACAAAAATATATATATG [CACACA_site8929]	10.3
TATATATAATATTGCACACAAAATTAAAAGTAAATA [CACACA_site19]	10.3
TTTGTATTACGTTTGTGTACATATACAATGTGTTTT [XGTACX_site7708]	6.38
TATTTAAATGGATGCACACATGCATTAAATAAAATA [CACACA_site3433]	8.59
AATTAATAAAAAAGGTGTACAGTAAATGCAATAATC [XGTACX_site7956]	8.08
GAAAAATATATTCTGGTGCATGAATAAAATCATAAA	9.33
AATAAAAAAATATATTGTACTAATAATTATATGTTT [XGTACX_site2246]	6.47
TAAGGAAAAAATTATAGTACATAATAAATGTATATA [XGTACX_site8328]	6.15
TTATGTTATATAAAAAGTACAAATTTTTTTTAATTA [XGTACX_site3435]	5.94
AAAAAATAATAAATCACACATATTATATATATATAT [CACACA_site5838]	8.94
AATATTATTATTATTACACACACAATTATATTTACC [CACACA_site8061]	6.61
TTGATGTATACAATGTAGATTATTTAATATTTCAAT [GTGCAC_negctrl_site203]	6.12
TATATGTAATATTATACATGCATACATAATATATAT [TGCATGCA_site558]	6.52
CATTTATATAAAGAATGTACACACAGAAATGCACAC [XGTACX_site4718]	9.03
GATTTATACAAATATGTACACACTAATTATATATTA [CACACA_site8045]	6.9
ATGTATATGTTTTGTTGTACAAGTATTTTATATCTT [XGTACX_site3588]	6.77
GTATATAATATTAGTGCACACACAAAAATGTACTAA [CACACA_site8112]	10.3
AAAAAATATAGATGCACACACAAAAAAACAAATTAA [CACACA_site6718]	8.71

Sequence	gcPBM binding intensity (ln)
TATATGAAATATTATGCACACAATATATAATATGAT [CACACA_site936]	10.2
ATAATATAAATATACACACACACATATATATATATA [CACACA_site2905]	9.28
CTTTTTTTAATATGCACACATATATTTTATATATTA [CACACA_site2077]	10.3
ATAATATTATGTGTGAATATATCTTTAAAAAGGATA [GTGCAC_negctrl_site15]	6.33
CCCATGCATTTTTGCACACACATATATTTATAAATA [CACACA_site6785]	10.7
TATATTAACAAAATGGTGCAATAATTTCTATATTAT [GTGCAC_site9857]	10.5
AATTTAATATAATGCACACATAAAAAAAAAATCAAA [CACACA_site1]	9.95
ATATATATTAATTTTGTGCACAAATGGAAATGTTTG [GTGCAC_site9971]	10.9
TATCTCTCTTTCTGCTGTACATAAAAATTATATAAT [XGTACX_site5961]	7.19
AAAAAAGAATTGTGCACACACAAAAAATGTTCATAA [CACACA_site1103]	10.3
TATAAATGTATACAAGTGCATATTATTCACACATAA	8.59
TTTCAATGTGACACGTGTCCGTAAAATTACATAATT [XGTACX_site7073]	6.61
TTGTACAAAAATAATGCACACTATATCAAGTTTTTT [CACACA_site5898]	10.3
ATATTTTACATATTTGCACACATATATTTATATACA [CACACA_site855]	10.7
TCAATAAATATACATACATGCATACATACATACATA [TGCATGCA_site197]	6.53
GCCAATAAAGATGTGGTGCATTATATATATATATAT	10.7
TTATGTTGTAAATGCACACATACATAAACTCAGTTT [CACACA_site5639]	10.5
AATGTAGAAATGGGTGCACACACATATATAATATAT [CACACA_site8799]	10.2
AACCATAAATAATTATGTACTAAAAAAAATATATAT [XGTACX_site3415]	6.7
ATATATATAAAATGTTGTACATATATATAAATAATA [XGTACX_site1661]	6.15
ATAAAAATATTATAAGCACACATATATATATATATA [CACACA_site8781]	9.54
TTTCGTAATATGCGTGTGCACAATGAGTCCATATCT	10.9
TATATATATATATATGTGCACATTTTATTAAAATGT	10.2

Sequence	gcPBM binding intensity (ln)
AGATAAAATATATATGCACACACATATATATTTCAT [CACACA_site9183]	9.16
TTGTATTATATTGTATTATGTTTAAATGAAAAAAAA [CACACA_negctrl_site662]	6.46
TTCCAAAAAATTATTACACACATATGAGCACATATA [CACACA_site4543]	9.16
TATTTATACATACATACACACATATAGATTTATATT [CACACA_site7851]	6.85
AATGAGAAGGACTGCACACTAAAATGGAAGGAGAAA [CACACA_site1575]	6.97
ATATATTTTATACATACACACATATATATATTTTTT [CACACA_site3940]	6.83
TAATATAGAAAATGCATACACACTTTATATATATAT [CACACA_site911]	8.61
TGTGTTCATCTATGCACACGCATATATATTATTGTT [CACACA_site5985]	9.64
TATATATATTTTTATGCACACACAAAGAAAATTTTC [CACACA_site8931]	10.1
TTTTTTTTTTTTTTTGCACACACATTGAATTATTAT [CACACA_site198]	9.13
AAATAAAGAATATAAATACACACTTAAATATATATT [CACACA_site4007]	6.44
CAAAATATTTTTATAACACACATATATAGAATGTGC [CACACA_site1145]	6.34
ATTTGTATTGTATATGCACACATAGAACACTTTTTT [CACACA_site9373]	9.69
TAATGTTGAGAATTTTGTACATATAGATCAATTTAT [XGTACX_site5426]	6.33
AGAAAAAAAATGTATACACACAAATATAAAGAAGGA [CACACA_site3806]	7.09
TTTTTAATTTATTGTGTGCACACAACTATGAGTTTT	10.3
TATATATATATATATTGTACTAATTGTGCAAATGAG [XGTACX_site682]	10.9
ACCACATTTTTTTTTGCATGTTGTTTAAAAAAAGGC [TGCATGCA_site137]	6.74
TTATATTTTCAGAATAGTACACATATATACATATAT [XGTACX_site2519]	6.46
ATACATATATAATTATGTACGTATATTTTATATAAC [XGTACX_site4292]	6.14
GGACAAGTTAAACGCACACAAATATATACCCCCATA [CACACA_site4996]	7.91
TATATATAAGCGTGTACACATTCTGAGTGTTGTATA [CACACA_site4502]	7.02
CTTATGTGCATACCTACACACTTACAGATATATATA [CACACA_site5622]	9.61

Reference: the supplement of paper PMC11417369
